A short description of assay [1]: compounds binding Alexa647 anti-His antibody – biochemical, small-molecule microarray, 635 nm fluorescence, artefact control for SMM control protein annotation, primary screen (AID 1128).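 Further: score merges feature fluorescence with signal-to-noise for each printed compound spot.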 The note with it: higher = more signal.
In assay [2] the test system is Human papillomavirus type 1a E7 protein (residues 1-88). Put plainly: HPV1a E7 small-molecule binders, primary screen, biochemical, small-molecule microarray, residues 1-88, 635 nm (AID 1129). The note with it: small-molecule microarray binding, fluorescence 635 nm; higher = more signal.
The target in assay [3] is Focal adhesion kinase 1 (Homo sapiens) (UniProt Q05397). Put plainly: PTK2 protein binding on printed compound slides – biochemical, small-molecule microarray, 635/667 nm fluorescence, BSA, DTT, primary screen (AID 1130).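 Further: composite of spot emission at 667 nm and signal to noise over triplicate slides.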 As to conditions: 635 nm fluorescence, higher = more signal.
Sequence of Focal adhesion kinase 1 (Homo sapiens) (Q05397 whole entry, looked up): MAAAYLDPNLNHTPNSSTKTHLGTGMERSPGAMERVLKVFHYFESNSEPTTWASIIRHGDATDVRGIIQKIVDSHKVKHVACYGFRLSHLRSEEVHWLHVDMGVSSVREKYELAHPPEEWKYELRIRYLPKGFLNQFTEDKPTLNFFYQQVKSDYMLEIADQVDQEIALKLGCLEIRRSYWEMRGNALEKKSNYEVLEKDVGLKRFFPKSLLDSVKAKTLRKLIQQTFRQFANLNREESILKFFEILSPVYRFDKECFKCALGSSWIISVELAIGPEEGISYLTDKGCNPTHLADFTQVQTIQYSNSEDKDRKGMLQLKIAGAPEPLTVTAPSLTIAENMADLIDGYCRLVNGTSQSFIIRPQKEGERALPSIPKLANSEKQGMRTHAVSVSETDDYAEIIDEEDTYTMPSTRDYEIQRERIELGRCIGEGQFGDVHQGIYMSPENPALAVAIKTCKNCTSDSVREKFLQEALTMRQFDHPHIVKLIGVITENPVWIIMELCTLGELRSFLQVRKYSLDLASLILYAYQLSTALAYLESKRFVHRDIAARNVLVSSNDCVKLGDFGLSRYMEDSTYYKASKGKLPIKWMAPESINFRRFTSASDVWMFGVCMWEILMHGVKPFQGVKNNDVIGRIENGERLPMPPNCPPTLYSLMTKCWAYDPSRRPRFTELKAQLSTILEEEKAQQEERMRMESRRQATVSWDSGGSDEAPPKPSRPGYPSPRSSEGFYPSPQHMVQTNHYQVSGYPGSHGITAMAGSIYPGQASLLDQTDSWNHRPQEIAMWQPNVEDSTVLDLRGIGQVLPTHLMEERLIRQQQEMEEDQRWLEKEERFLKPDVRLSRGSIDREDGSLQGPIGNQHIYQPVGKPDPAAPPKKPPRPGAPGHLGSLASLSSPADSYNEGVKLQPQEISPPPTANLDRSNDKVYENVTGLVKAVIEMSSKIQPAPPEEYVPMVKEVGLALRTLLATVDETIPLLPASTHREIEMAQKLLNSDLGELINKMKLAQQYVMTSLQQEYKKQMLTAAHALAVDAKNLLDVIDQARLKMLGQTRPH
Assay [4] has as its system Fibrinogen (Alexa647-labelled). Put plainly: Alexa647-fibrinogen binding to printed small molecules – biochemical, small-molecule microarray, 635/667 nm fluorescence, artefact control for SMM control-protein annotation, profiling panel (AID 1131).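 Further: z-score merges 667 nm fluorescence with per-spot signal-to-noise over triplicate slides.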 As to conditions: fibrinogen-A647 binding fluorescence, higher = more signal.
The target in assay [5] is Follistatin (Homo sapiens) (UniProt P19883). Kind of assay: FST protein binding to printed compounds – biochemical, small-molecule microarray, 635/667 nm fluorescence, primary screen (AID 1132). The note with it: 635 nm fluorescence, higher = more signal.
Sequence of Follistatin (Homo sapiens) (P19883 whole entry, looked up): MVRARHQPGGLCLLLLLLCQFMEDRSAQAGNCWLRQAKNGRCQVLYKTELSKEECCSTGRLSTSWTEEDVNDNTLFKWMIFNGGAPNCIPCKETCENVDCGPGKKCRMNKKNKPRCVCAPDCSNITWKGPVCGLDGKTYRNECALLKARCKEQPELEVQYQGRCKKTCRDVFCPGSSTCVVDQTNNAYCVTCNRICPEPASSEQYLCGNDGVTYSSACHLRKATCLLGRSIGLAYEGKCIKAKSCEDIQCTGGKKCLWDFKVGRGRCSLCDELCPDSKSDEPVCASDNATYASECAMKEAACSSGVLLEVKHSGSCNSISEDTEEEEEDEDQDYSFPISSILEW
The target in assay [6] is Fibroblast growth factor 2 (Homo sapiens) (UniProt P09038). Put plainly: basic fibroblast growth factor binding to printed compounds – biochemical, small-molecule microarray, 635/667 nm fluorescence, primary screen (AID 1133). As to conditions: FGF2, fluorescence 635/667, higher = more signal.
Sequence of Fibroblast growth factor 2 (Homo sapiens) (P09038 whole entry, looked up): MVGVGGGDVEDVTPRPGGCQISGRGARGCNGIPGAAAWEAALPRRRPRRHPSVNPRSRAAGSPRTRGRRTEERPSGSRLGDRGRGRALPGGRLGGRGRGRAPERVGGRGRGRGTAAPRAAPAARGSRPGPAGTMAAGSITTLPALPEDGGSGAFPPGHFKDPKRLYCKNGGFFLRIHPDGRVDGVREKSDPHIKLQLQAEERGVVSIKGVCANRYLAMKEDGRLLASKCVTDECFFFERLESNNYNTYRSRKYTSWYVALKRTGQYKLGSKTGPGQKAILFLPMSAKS
Assay [7] in a line: JC-1 mitochondrial potential readout, lung cancer cells – cell-based, A549, JC-1 fluorescence, basal, 24 h, 100 nL, profiling panel (AID 1138).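 Further: A549 lung adenocarcinoma cells under basal conditions with no added stimulus; test concentration not given here.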 As to conditions: higher = more signal.
The next assay relates to Lefty1. Put plainly: Lefty1 protein binding to printed compounds – biochemical, small-molecule microarray, 635/667 nm fluorescence, primary screen (AID 1139). As to conditions: fluorescence 635/667, higher = more signal.
In assay [8] the test system is wheat germ agglutinin (Triticum aestivum), Alexa647-labelled. Kind of assay: Alexa647-WGA lectin binding to printed small molecules – biochemical, small-molecule microarray, 635/667 nm fluorescence, artefact control for SMM control-protein annotation, profiling panel (AID 1140).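 Further: score merges 667 nm feature emission with signal to noise over triplicate slides.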 As to conditions: WGA-A647 binding, 635 nm fluorescence, higher = more signal.
Assay [9] has as its target Luciferin 4-monooxygenase (Photinus pyralis) (UniProt P08659). Put plainly: inhibition of purified Photinus pyralis luciferase – biochemical, luminescence, purified enzyme, 2006 set, primary screen (AID 1141).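 Further: cell-free assay with purified firefly luciferase at 100 ng per well in PBS; test concentration not given here.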 The note with it: purified firefly luciferase, SteadyGlo luminescence, 30 min; higher = more signal, called active from +8 up or from −8 down.
The test system of assay [10] is Wnt5a (protein binding on small-molecule microarray). Put plainly: small molecules binding Wnt5a protein – biophysical, small-molecule microarray, 635/667 nm fluorescence, primary screen (AID 1142).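 Further: fluorescence read at 667 nm with signal to noise per printed feature.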 As to conditions: 635 nm fluorescence, higher = more signal.
A short description of assay [11]: ATP-based viability of Huh7 replicon cells – cell-based, CellTiter-Glo luminescence, basal, 48 h, cytotoxicity control for HCV replication inhibitor project, primary screen (AID 1143).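 Further: Huh7 hepatoma cells carrying a hepatitis C replication reporter with no stimulus; test concentration not given here.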 As to conditions: higher = more signal, called active from +8 up or from −8 down.
Assay [12] is described as follows: Pseudomonas biofilm growth suppression – PAO1 strain, BacTiter-Glo luminescence, LB-PBS, primary screen (AID 1144). The note with it: P. aeruginosa PAO1 biofilm, 12 h, higher = more signal.
Assay [13] in a line: basal CRE-LacZ reporter activity in PC12 – cell-based, unstimulated, primary screen (AID 1145). As to conditions: no forskolin, luminescence, 4.5 h, higher = more signal, called active from +8 up or from −8 down.
Assay [14] is described as follows: forskolin-driven CRE-LacZ activity in PC12 – cell-based, CRE-LacZ reporter, forskolin-stimulated, primary screen (AID 1146).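 Further: PC12 cells with 6xCRE LacZ reporter stimulated by forskolin 10 µM; beta-galactosidase reporter signal reflecting CREB driven transcription.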 The note with it: luminescence, 4.5 h, higher = more signal, called active from +8 up or from −8 down.
The target in assay [15] is Streptavidin (Streptomyces avidinii) (UniProt P22629). Put plainly: compounds binding control protein streptavidin – biophysical, small-molecule microarray, 635/667 nm fluorescence, artefact control for SMM compound annotation, primary screen (AID 1147).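 Further: signal reflects streptavidin binding to arrayed compounds as a control protein.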 As to conditions: higher = more signal.
Sequence of Streptavidin (Streptomyces avidinii) (P22629 whole entry, looked up): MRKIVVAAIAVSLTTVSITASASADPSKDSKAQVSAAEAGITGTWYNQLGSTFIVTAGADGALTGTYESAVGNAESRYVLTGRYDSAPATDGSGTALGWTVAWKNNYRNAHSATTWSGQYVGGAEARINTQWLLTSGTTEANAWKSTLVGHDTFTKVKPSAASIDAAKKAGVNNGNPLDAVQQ
Assay [16] can be described thus: probe aInhba binding on compound microarray – biochemical, small-molecule microarray, 635/667 nm fluorescence, primary screen (AID 1148).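 Further: score merges 667nm spot fluorescence with signal-to-noise for antibody binding to printed compounds.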 As to conditions: higher = more signal.
Assay [17] deals with Torsin-1A (Homo sapiens) (UniProt O14656). Put plainly: TOR1A wild-type binding on microarray – cell lysate, small-molecule microarray, lysate, 635/667 nm, primary screen (AID 1149). As to conditions: COS7 hTOR1A-WT lysate, 635 nm fluorescence, higher = more signal.
Sequence of Torsin-1A (Homo sapiens) (O14656 whole entry, looked up): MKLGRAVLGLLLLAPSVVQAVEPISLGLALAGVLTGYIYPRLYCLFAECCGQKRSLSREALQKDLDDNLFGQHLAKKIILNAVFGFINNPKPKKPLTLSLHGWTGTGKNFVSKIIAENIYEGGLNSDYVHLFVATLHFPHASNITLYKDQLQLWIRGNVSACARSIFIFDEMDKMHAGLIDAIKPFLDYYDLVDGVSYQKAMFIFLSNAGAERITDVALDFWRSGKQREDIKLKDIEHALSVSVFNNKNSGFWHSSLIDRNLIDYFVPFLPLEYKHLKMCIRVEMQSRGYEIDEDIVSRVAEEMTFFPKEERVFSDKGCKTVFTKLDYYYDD
Assay [18] shares this target. Put plainly: torsin A mutant lysate binding on microarrays – cell lysate, small-molecule microarray, COS7 lysate, 635/667 nm fluorescence, primary screen (AID 1150).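 Further: score pools 667 nm emission and signal to noise measuring lysate protein binding.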 The note with it: COS7 hTOR1A mutant lysate, 635 nm fluorescence, higher = more signal.
Assay [19] deals with Sonic hedgehog protein (Shh). Put plainly: Sonic hedgehog microarray binding compounds – biochemical, small-molecule microarray, 635/667 nm fluorescence, primary screen (AID 1151).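 Further: Shh protein binding to compounds spotted on small-molecule microarray slides; score combines spot fluorescence intensity with signal-to-noise across triplicate slides.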 As to conditions: 635 nm fluorescence, higher = more signal.

Calls of active or inactive are those of the source. Unless noted, how the calls were made is not given here.

These results are taken from PubChem BioAssay.

Sequence of Luciferin 4-monooxygenase (Photinus pyralis) (P08659 whole entry, looked up): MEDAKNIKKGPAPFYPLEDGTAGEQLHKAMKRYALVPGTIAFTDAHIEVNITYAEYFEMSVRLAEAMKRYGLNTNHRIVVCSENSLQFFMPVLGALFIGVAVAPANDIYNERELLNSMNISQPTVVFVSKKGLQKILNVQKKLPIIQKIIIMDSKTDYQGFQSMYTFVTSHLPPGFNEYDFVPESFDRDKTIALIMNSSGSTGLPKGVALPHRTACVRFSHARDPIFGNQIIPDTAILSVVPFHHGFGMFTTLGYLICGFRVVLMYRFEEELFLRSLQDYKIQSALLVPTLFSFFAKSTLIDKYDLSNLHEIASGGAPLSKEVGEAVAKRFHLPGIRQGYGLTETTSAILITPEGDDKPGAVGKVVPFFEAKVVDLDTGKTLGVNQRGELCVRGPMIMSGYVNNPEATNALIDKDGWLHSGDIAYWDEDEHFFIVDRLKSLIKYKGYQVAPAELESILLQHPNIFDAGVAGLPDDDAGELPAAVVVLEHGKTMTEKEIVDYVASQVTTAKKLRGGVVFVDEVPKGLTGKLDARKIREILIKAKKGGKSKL

For `CCC(CC)C(O)C1C=CC2C(=O)NC(=O)C2N1Nc1ccc(Cl)cc1Cl` (stereo not given), the composite z-score is 1.66 in [1]; 1.18 in assay [2]; 0.383 in [3]; 0.952 in assay [4]; 1.14 in assay [5]; -0.0832 in assay [6]. Moreover, the composite z-score with Lefty1 was 0.359; in [8] it was 0.788; in [10] it was 0.0146; in assay [15], 0.673; in assay [16] it was 0.225; with Torsin-1A (Homo sapiens) [17], -0.167. In addition, the composite z-score with Torsin-1A (Homo sapiens) [18] was found to be 0.418; in [19], 0.463. Besides, the z-score is -0.00434 in assay [7]; -0.533 (inactive) in assay [9]; -0.776 (inactive) in [11]; 0.34 (inactive) in assay [12]; 0.243 (inactive) in assay [13]; -0.273 (inactive) in [14].

As to `O=C1C[C@@](C(=O)NCCN2CCOCC2)(c2ccc([N+](=O)[O-])cc2)[C@@H](c2ccc(CO)cc2I)N1CC12CC3CC(CC(C3)C1)C2`, the composite z-score in assay [1] was determined as 1.37; in assay [2] it was 1.24; in assay [3], 0.656; in assay [4] it was 0.954; in assay [5] it was 1.19; in assay [6], 1.22. The composite z-score was 1.08 with Lefty1; 0.981 in [8]; 0.92 in assay [10]; 0.489 in assay [15]; 0.134 in [16]; 0.97 with Torsin-1A (Homo sapiens) [17]. The composite z-score with Torsin-1A (Homo sapiens) [18] turned out to be 0.578; in assay [19], 2.14. In addition, the z-score is -0.826 in assay [7]; -1.51 (inactive) in [9]; -5.9 (inactive) in [11]; 1.22 (inactive) in [12]; -0.269 (inactive) in assay [13]; -0.435 (inactive) in [14].

`CC(C)NC(=O)[C@@H]1c2ccccc2C(=O)N(C2Cc3ccccc3C2)[C@H]1c1ccc(CO)cc1`: the composite z-score was 1.51 in [1]; 1.04 in assay [2]; 0.0815 in assay [3]; 0.445 in assay [4]; 0.351 in assay [5]; 0.162 in assay [6]. Further, the composite z-score in the assay on Lefty1 is -0.0727; in assay [8], 0.664; in [10] it was -0.0402; in assay [15] it was 0.251; in assay [16] it was -0.128; with Torsin-1A (Homo sapiens) [17] it was -0.232. The composite z-score came out at 0.474 with Torsin-1A (Homo sapiens) [18] and 0.231 in [19]. The z-score was 2.54 in [7]; 0.668 (inactive) in [9]; -1.09 (inactive) in [11]; -0.737 (inactive) in assay [12]; 0.441 (inactive) in [13]; -1.35 (inactive) in assay [14].

Take `CC1CC/C=C\[C@H]2OC34C=CCN(Cc5ccccc5)C(=O)[C@H]3N(CCCO)C(=O)[C@@H]4C2C(=O)O1` (stereo not given in full): the composite z-score is 0.522 in assay [1]; -0.67 in assay [2]; -0.364 in assay [3]; 0.623 in assay [4]; -0.838 in assay [5]; -0.536 in [6]. Moreover, the composite z-score was -0.215 in the assay on Lefty1; -0.176 in assay [8]; -0.403 in assay [10]; -0.942 in assay [15]; -0.206 in [16]; -0.681 with Torsin-1A (Homo sapiens) [17]. Moreover, the results for the composite z-score (with Torsin-1A (Homo sapiens) [18]; in assay [19]) were -1.56 and -0.233, respectively. Also, the z-score was -0.178 in assay [7]; -0.483 (inactive) in [9]; -0.667 (inactive) in assay [11]; 0.446 (inactive) in assay [12]; -0.0778 (inactive) in assay [13]; 0.776 (inactive) in assay [14].

For the molecule `CC(C)C(=C=CC[C@H](O)c1ccc(OCCO)cc1)CCO`, the composite z-score in assay [1] turned out to be 1.07; in assay [2] it was 1.2; in assay [3], 0.178; in assay [4], 0.53; in [5], 1.38; in assay [6] it was 1.05. In addition, the composite z-score was 1.07 with Lefty1; 0.295 in assay [8]; 0.803 in assay [10]; 0.0996 in [15]; -0.179 in assay [16]; 1.37 in the assay with Torsin-1A (Homo sapiens) [17]. The composite z-score was found to be 0.653 with Torsin-1A (Homo sapiens) [18] and 2.05 in [19]. In addition, the z-score in assay [7] was 0.41; in assay [9], -0.961 (inactive); in assay [11], -1.97 (inactive); in [12], -0.596 (inactive); in assay [13], 3.49 (inactive); in assay [14] it was 0.36 (inactive).
